Several values for one entry are separate records, joined by “and”; a condition that tells them apart may be missing. Identical values can stand only once. About 79,000 compounds went through this panel and 15% of them were active in at least one assay; those are over-represented in the sample as a whole. Activity calls are given as the source filed them. Rule as the data show it: active = growth inhibition above about 70%; inactive = the rest.
Legend:
[1] = NCI Yeast Anticancer Drug Screen. Data for the wt1 strain (AID 149);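 also: 0% = growth of vehicle-treated wt1 cultures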; details: S. cerevisiae wt1 strain (SPY 50644) growth inhibition, active compounds read high
Procedure, shortened: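 wt1 strain grown with compound or vehicle; inhibition taken from the growth difference.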

[2] = NCI Yeast Anticancer Drug Screen. Data for the rad50EPP+ strain (AID 151);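 also: 0% = growth of vehicle-treated control cultures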; details: S. cerevisiae rad50 mutant strain, active compounds read high
Procedure, shortened: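 Compounds were applied to the rad50EPP+ yeast strain, which bears a defined DNA repair alteration, and growth inhibition was determined relative to vehicle-treated cultures.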

[3] = NCI Yeast Anticancer Drug Screen. Data for the mgt1 strain (AID 153); details: S. cerevisiae mgt1 mutant growth inhibition, active compounds read high
Procedure, shortened: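 Strain: mgt1 yeast, one of a set carrying defined DNA damage repair or cell cycle control alterations. Compound-treated growth compared with vehicle.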

[4] = NCI Yeast Anticancer Drug Screen. Data for the rad50 strain (AID 155);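 also: 0% = growth of vehicle-only cultures of the same strain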; details: S. cerevisiae rad50 strain growth inhibition, active compounds read high
Procedure, shortened: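 DNA repair mutant yeast, compound exposure, growth read-out; inhibition is taken relative to vehicle.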

[5] = NCI Yeast Anticancer Drug Screen. Data for the mec2-1 strain (AID 157); details: S. cerevisiae mec2-1 strain, active compounds read high
Procedure, shortened: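 Strain: mec2-1 (DNA repair/cell cycle alteration). Compound exposure, then growth measured; inhibition expressed relative to vehicle.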

[6] = NCI Yeast Anticancer Drug Screen. Data for the rad14 strain (AID 159);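 also: 0% = growth of vehicle-treated control cultures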; details: S. cerevisiae rad14 strain growth inhibition, active compounds read high
Procedure, shortened: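 DNA repair-defective yeast, compound-exposed; % growth inhibition derived by comparison with vehicle-treated controls.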

[7] = NCI Yeast Anticancer Drug Screen. Data for the sgs1 mgt1 strain (AID 161);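 also: 0% = growth of cultures given vehicle only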; details: S. cerevisiae sgs1 mgt1 strain, active compounds read high
Procedure, shortened: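 Inhibition of yeast growth, normalised to vehicle-treated controls, is reported for a strain bearing genetic alterations in DNA damage repair.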

[8] = NCI Yeast Anticancer Drug Screen. Data for the cln2 rad14 strain (AID 165);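 also: 0% = growth equal to vehicle treated cultures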; details: S. cerevisiae cln2 rad14 strain, active compounds read high
Procedure, shortened: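 Compounds are applied to the cln2 rad14 yeast strain, and growth is then compared with that of vehicle-treated cultures to give inhibition.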

[9] = NCI Yeast Anticancer Drug Screen. Data for the bub3 strain (AID 167); details: S. cerevisiae bub3 mutant strain, active compounds read high
Procedure, shortened: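 In this screen, a yeast mutant lacking normal mitotic checkpoint function is challenged with compound. Relative growth versus vehicle gives the inhibition value.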

[10] = NCI Yeast Anticancer Drug Screen. Data for the wt2 strain (AID 169);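 also: 0% = growth of vehicle-treated yeast cultures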; details: S. cerevisiae wt2 strain growth inhibition, active compounds read high
Procedure, shortened: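 This strain belongs to a panel of yeast strains with defined genetic alterations in DNA damage repair or cell cycle control. Compounds are applied, and growth inhibition is measured against vehicle-treated cultures.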

[11] = NCI Yeast Anticancer Drug Screen. Data for the mlh1 strain (AID 171);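 also: 0% = growth of vehicle-treated control cultures of the same strain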; details: S. cerevisiae mlh1 strain growth inhibition, active compounds read high
Procedure, shortened: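 Growth of the mutant yeast strain after compound exposure, expressed as inhibition relative to vehicle-only controls.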

[12] = NCI Yeast Anticancer Drug Screen. Data for the sgs1 strain (AID 173);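 also: 0% = growth of vehicle-only control cultures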; details: S. cerevisiae sgs1 mutant, active compounds read high
Procedure, shortened: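 Growth of a yeast strain bearing a defined genetic alteration is measured after compound treatment. Inhibition is expressed relative to vehicle-only controls.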

[13] = NCI Yeast Anticancer Drug Screen. Data for the mlh1 rad18 strain (AID 175); details: S. cerevisiae mlh1 rad18 strain growth inhibition, active compounds read high
Procedure, shortened: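 Read-out is yeast growth inhibition, calculated against vehicle-only controls. The compound was applied to a strain engineered with DNA damage repair alterations.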

[14] = NCI Yeast Anticancer Drug Screen. Data for the rad18 strain (AID 177); details: S. cerevisiae rad18 mutant growth inhibition, active compounds read high
Procedure, shortened: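 Growth of the mutant yeast strain after compound exposure, normalised to vehicle-only cultures.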

[15] = NCI Yeast Anticancer Drug Screen. Data for the CLN2oe strain (AID 163);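 also: 0% = growth of vehicle-only control cultures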; details: S. cerevisiae CLN2oe strain, active compounds read high
Procedure, shortened: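 Growth of a genetically modified yeast strain is measured after compound exposure and compared with cultures given vehicle alone.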

[16] = at 5.0 µM (retest, dose inferred, filed as 0.5)
[17] = at 50.0 µM (retest, dose inferred, filed as 5.0)

Measured: growth inhibition

CCCCCCC(CCl)c1sc(-c2csc(CCNC(=O)OC(C)(C)C)n2)nc1C(=O)OC (stereo unspecified)
inactive: [1]; at 1.2 µM -1% | [1]; at 3.7 µM -4% | [1]; at 11.0 µM -5% | [1]; at 33.0 µM -5% | [1]; at 100.0 µM 30% | [2]; at 1.2 µM -1% | [2]; at 3.7 µM 1% | [2]; at 11.0 µM 2% | [2]; at 33.0 µM 4% | [2]; at 100.0 µM 19% | [3]; at 1.2 µM -1% | [3]; at 3.7 µM -3% | [3]; at 11.0 µM -6% | [3]; at 33.0 µM 2% | [4]; at 1.2 µM -1% | [4]; at 3.7 µM 1% | [4]; [16] -23% | [4]; at 11.0 µM 5% | [4]; at 33.0 µM 24% | [4]; [17] 11% | [4]; at 50.0 µM -2.85% | [5]; at 1.2 µM 0% | [5]; at 3.7 µM -3% | [5]; [16] -11% | [5]; at 11.0 µM 0% | [5]; at 33.0 µM 6% | [5]; [17] 39% | [5]; at 50.0 µM 30.1% | [6]; at 1.2 µM 0% | [6]; at 3.7 µM 1% | [6]; at 11.0 µM 6% | [6]; at 33.0 µM 23% | [7]; [16] 17% | [7]; [17] 27% | [7]; at 50.0 µM -13.5% | [8]; [16] 47% | [8]; [17] -2% | [8]; at 50.0 µM -42.5% | [9]; at 1.2 µM -1% | [9]; at 3.7 µM 0% | [9]; [16] -21% | [9]; at 11.0 µM 2% | [9]; at 33.0 µM 8% | [9]; [17] 47% | [9]; at 50.0 µM 9.85% | [10]; at 1.2 µM -3% | [10]; at 3.7 µM -5% | [10]; at 11.0 µM -5% | [10]; at 33.0 µM -6% | [11]; at 1.2 µM -3% | [11]; at 3.7 µM -2% | [11]; at 11.0 µM -4% | [11]; at 33.0 µM -1% | [12]; at 1.2 µM -2% | [12]; at 3.7 µM 0% | [12]; at 11.0 µM 1% | [12]; at 33.0 µM 14% | [13]; [16] -15% | [13]; at 50.0 µM 43.5% | [14]; at 1.2 µM -2% | [14]; at 3.7 µM 2% | [14]; at 11.0 µM 16% | [14]; at 33.0 µM 65%
active: [3]; at 100.0 µM 98% | [4]; at 100.0 µM 97% | [5]; at 100.0 µM 96% | [6]; at 100.0 µM 97% | [9]; at 100.0 µM 94% | [10]; at 100.0 µM 97% | [11]; at 100.0 µM 97% | [12]; at 100.0 µM 97% | [13]; [17] 88% | [14]; at 100.0 µM 96%

Oc1ccc(Br)cc1C=Nc1cccc(C(F)(F)F)c1
active: [1]; at 33.0 µM 91% | [1]; at 100.0 µM 97% | [3]; at 11.0 µM 75% | [3]; at 33.0 µM 96% | [3]; at 100.0 µM 97% | [4]; at 33.0 µM 91% | [4]; [17] 92% | [4]; at 50.0 µM 70.5% | [4]; at 100.0 µM 97% | [5]; at 33.0 µM 97% | [5]; [17] 97% | [5]; at 50.0 µM 85.5% | [5]; at 100.0 µM 97% | [7]; at 50.0 µM 81.7% | [8]; [17] 86% | [9]; [17] 94% | [9]; at 50.0 µM 88.2% | [11]; at 33.0 µM 96% | [11]; at 100.0 µM 97% | [12]; at 33.0 µM 94% | [12]; at 100.0 µM 97% | [13]; [17] 97% | [14]; at 33.0 µM 83% | [14]; at 100.0 µM 97%
inactive: [1]; at 1.2 µM -2% | [1]; at 3.7 µM -7% | [1]; at 11.0 µM 9% | [2]; at 1.2 µM 0% | [2]; at 3.7 µM 4% | [2]; at 11.0 µM 10% | [2]; at 33.0 µM 30% | [2]; at 100.0 µM 64% | [3]; at 1.2 µM -2% | [3]; at 3.7 µM 21% | [4]; at 1.2 µM -28% | [4]; at 3.7 µM -20% | [4]; [16] 16% | [4]; at 11.0 µM 32% | [5]; at 1.2 µM 3% | [5]; at 3.7 µM -7% | [5]; [16] -17% | [5]; at 11.0 µM 59% | [7]; [16] 1% | [7]; [17] 63% | [15]; at 1.2 µM -4% | [15]; at 3.7 µM -1% | [15]; at 11.0 µM -1% | [15]; at 33.0 µM 1% | [15]; at 100.0 µM 25% | [8]; [16] 28% | [8]; at 50.0 µM 61% | [9]; at 1.2 µM -6% | [9]; at 3.7 µM -1% | [9]; [16] 42% | [9]; at 11.0 µM -5% | [9]; at 33.0 µM 0% | [9]; at 100.0 µM 28% | [10]; at 1.2 µM -1% | [10]; at 3.7 µM -1% | [10]; at 11.0 µM 0% | [10]; at 33.0 µM 10% | [10]; at 100.0 µM 65% | [11]; at 1.2 µM -1% | [11]; at 3.7 µM 17% | [11]; at 11.0 µM 68% | [12]; at 1.2 µM 14% | [12]; at 3.7 µM 10% | [12]; at 11.0 µM 65% | [13]; [16] 48% | [13]; at 50.0 µM 66.9% | [14]; at 1.2 µM -15% | [14]; at 3.7 µM -12% | [14]; at 11.0 µM 16%

Cc1nc2ccc(Br)cc2c(=O)n1-c1ccc(NC2OCC(O)C(O)C2O)cc1 (stereo unspecified)
inactive: [1]; at 1.2 µM 3% | [1]; at 3.7 µM 9% | [1]; at 11.0 µM 12% | [1]; at 33.0 µM 32% | [2]; at 1.2 µM 1% | [2]; at 3.7 µM -1% | [2]; at 11.0 µM -1% | [2]; at 33.0 µM 5% | [2]; at 100.0 µM 13% | [3]; at 1.2 µM 6% | [3]; at 3.7 µM 9% | [3]; at 11.0 µM 24% | [3]; at 33.0 µM 41% | [4]; at 1.2 µM -3% | [4]; at 3.7 µM 17% | [4]; [16] 11% | [4]; at 11.0 µM 14% | [4]; at 33.0 µM 53% | [4]; [17] 0% | [4]; at 50.0 µM 62.1% and 46.9% | [5]; at 1.2 µM 12% | [5]; at 3.7 µM 14% | [5]; [16] 1% | [5]; at 11.0 µM 23% | [5]; at 33.0 µM 54% | [5]; [17] 45% | [5]; at 50.0 µM 38.2% and 56.2%
active: [1]; at 100.0 µM 70% | [3]; at 100.0 µM 81% | [4]; at 100.0 µM 86%
